Source: PubChem BioAssay AID434927 (Sanford-Burnham Center for Chemical Genomics, 2010)
Unmarked numbers belong to inactive results. Active and inactive are the calls of the source.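 How the source made its calls: active means inhibition above about 23% in any of six single-dose repeats (limit read from the data); inactive means the rest.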

What follows are molecules tested against Intestinal-type alkaline phosphatase (Homo sapiens) (UniProt P09923) (assay: human IAP inhibitors, confirmation, biochemical, luminescence, single concentration, uHTS hits (AID 434927;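 further: plate controls were DMSO wells with enzyme for no effect and wells lacking enzyme for full effect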)). Conditions: purified human IAP, CDP-Star luminescence, 30 min; at 8.3 µM; hits give high values.
Intestinal-type alkaline phosphatase (Homo sapiens), sequence (P09923 whole entry, looked up): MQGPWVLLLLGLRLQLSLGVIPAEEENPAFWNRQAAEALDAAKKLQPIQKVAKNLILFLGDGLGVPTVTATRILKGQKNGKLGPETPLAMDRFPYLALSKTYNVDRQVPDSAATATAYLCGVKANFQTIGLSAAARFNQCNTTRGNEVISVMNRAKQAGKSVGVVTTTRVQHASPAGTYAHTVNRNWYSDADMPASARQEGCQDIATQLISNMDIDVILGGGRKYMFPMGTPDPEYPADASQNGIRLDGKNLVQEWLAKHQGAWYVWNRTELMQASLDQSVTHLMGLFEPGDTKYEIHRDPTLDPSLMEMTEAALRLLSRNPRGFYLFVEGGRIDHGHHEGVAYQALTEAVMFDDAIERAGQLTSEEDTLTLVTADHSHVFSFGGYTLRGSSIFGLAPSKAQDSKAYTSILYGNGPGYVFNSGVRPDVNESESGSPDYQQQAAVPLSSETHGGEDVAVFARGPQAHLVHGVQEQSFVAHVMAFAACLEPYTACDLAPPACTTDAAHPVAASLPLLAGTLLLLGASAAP

| SMILES | inhibition |
| --- | --- |
| Cc1cc(C(=O)NNC(=O)COc2c(C)cc(Br)cc2C)n[nH]1 | -0.057% |
| COc1cc(/C=C2\SC(=S)N(N(C)c3ccccc3)C2=O)ccc1O | 60.4% (active) |
| O=S(=O)(c1ccccc1)N1CCCC1c1cccs1 (centres undefined) | -172% |
| CCn1c(C)nc2cc(C(=O)N/N=C/c3cccc(O)c3O)ccc21 | -42.9% |
| CC(C)(C)NC(=O)C(=O)NNC(=O)COc1ccccc1 | 39% (active) |
| O=C(CCN1CCN(Cc2ccccc2)CC1)NNC(=O)Nc1cccc(C(F)(F)F)c1 | -0.057% |
| O=C(Nc1cccc(-c2cccc(F)c2)c1)C1CCN(C2CCC2)CC1 | 67.6% (active) |
| Cc1[nH]n(-c2nc(-c3ccccc3)cc(=O)[nH]2)c(=O)c1CCO | 47.5% (active) |
| CC(C)Oc1ccc(C(=O)Nc2ncn[nH]2)cc1 | -64.7% |
| Cc1cccn2c(=O)c3cc(C(=O)NC4CCCC4)c(=N)n(C4CCCCC4)c3nc12 | -122% |
| Cc1nc(Nc2nc3c(c(=O)[nH]2)CCC3)nc2ccccc12 | -77.6% |
| CC1Cn2c(nnc2C23CC4CC(CC(C4)C2)C3)S1 (centres undefined) | 95.1% (active) |
| C#CCOCCOCCOCCNc1nc(N2CCN(C(=O)CCCCCCCCCCNC(=O)[C@H]([C@@H](C)CC)n3cc(CCCCN=C(N)N)nn3)CC2)nc(N2CCN(C(=O)CCCCCCCCCCNC(=O)[C@H](CO)n3cc(CCCSC)nn3)CC2)n1 | 38.5% (active) |
| COC(=O)CN1C(=O)C(O)(CC(=O)c2ccc(C)cc2)c2ccccc21 (centres undefined) | 45.9% (active) |
